Drawing on PubChem BioAssay AID651789 (National Center for Advancing Translational Sciences (NCATS), 2012), this text covers Potency for 40 molecules.

Inconclusive results are not listed. A call without a number means that no potency is given here. The source made the active and inactive calls. The call rests on the fitted dose curve; in most records, active means well fitted inhibition curve with a large enough effect; inconclusive means small, poorly fitted or top-dose-only effect; inactive means no such curve, though single readings can be large or run the other way.
Potency means the concentration at half of the fitted maximal effect.

This experiment in a line: Acumen qHTS Assay for Inhibitors of the mTORC1 Signaling Pathway in WT MEF Cells: Hit Validation. Further: nearly all actives have a fitted effect of over 60% in size. The following applies: Acumen imaging; series mostly up to 37.3 µM. An outline of the steps: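 Read-out is immunofluorescent phospho-rpS6 (Ser235/236) normalised to PI-stained cell number, reported as % active cells using a 7.5 nM rapamycin threshold. Cells: WT or Tsc2-/-, p53-/- MEFs, compound-exposed 24 h at 37C; PI count also tracks viability.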
As for `CCC(=O)C1=C(c2ccc(F)cc2)N(C(=O)CC)n2cnnc2S1`, the Potency result is “inactive”.
The entry for `COC(=O)c1ccccc1NC(=O)CSc1n[nH]c(CC(C)C)n1` is “inactive”; for `CCCS(=O)(=O)c1c(S(=O)(=O)CCC)c2cc(C(C)(C)C)ccn2c1C(=O)c1ccc(OC)c(OC)c1` it is “inactive”.
The entry for `O=C(CN1C(=O)C(c2ccc(F)cc2)=NC12CCCCCC2)Nc1ccccc1Cl` is “inactive”.
The figure for `O=C(Cn1c(=O)c2ccccc2n(CC(=O)Nc2ccc(Cl)cc2)c1=O)NCCc1ccccc1` is 14700 nM (active); for `Cc1cccc(-c2nc3c(cnn3-c3ccccc3)c(=O)n2-c2ccc(Br)cc2)c1` it is “inactive”; for `Cc1ccc(C(=O)c2cn(CC(=O)NCc3ccccc3Cl)c3nc(C)ccc3c2=O)cc1` it is “inactive”.
As to `Cc1cccc(NC(=O)c2nc(S(C)(=O)=O)ncc2Cl)c1`, the Potency is 1650 nM (active).
`O=C(NCc1ccc(F)cc1)c1ccc2c(Cl)c3c(nc2c1)CCCC3`: the Potency result is “inactive”.
With `COc1ccc2c(c1)CC(C(=O)Nc1cc(Cl)ccc1C)CO2` (stereo not given), the Potency entry is “inactive”.
The entry for `COc1ccc(Cn2c(C(=O)O)c(CNCc3ccc(SC)cc3)c3ccc(OC)cc32)cc1` is “inactive”; for `COc1ccc(-c2[nH]nc3nc(-c4cc(OC)c(OC)c(OC)c4)cc(C(=O)O)c23)cc1` it is “inactive”; for `C=C(C)CSc1nc(-c2ccccc2)cc(-c2ccc(OC)cc2)c1C#N` it is “inactive”.
Regarding `CCOc1ccc(CC(=O)NC2CC(=O)N(c3ccc4c(c3)OCCO4)C2)cc1` (stereo not given), the Potency result was “inactive”.
The same measure for `COc1ccc(S(=O)(=O)N(Cc2nc(-c3cccc(C)c3)no2)C2CCCCC2)cc1`: “inactive”; for `Brc1ccc(Nc2c3c(nc4nncn24)CCC3)cc1`: “inactive”; for `Cc1cccc(N2CCN(c3ncnc4c3nc3n4CCCCC3)CC2C)c1` (stereo not given): 11700 nM (active).
In the case of `COc1ccc(-c2nc(CCNC(=O)c3c(F)cccc3Cl)cs2)cc1`, the Potency entry was “inactive”.
The entry for `Cc1ccc2sc(N(CCCN(C)C)C(=O)c3ccco3)nc2c1C` is “inactive”.
On to `Cc1ccc2nc(-c3cccc(NC(=O)c4cccc5ccccc45)c3)oc2c1`, for which the Potency result is “inactive”.
The entry for `CCOc1cc(C2CC(=O)Nc3cc4c(cc32)OCCO4)ccc1O` (stereo not given) is “inactive”; for `CCOc1ccc(Nc2nc(-c3cccc(Cl)c3)c3c(n2)-c2ccccc2OC3)cc1` it is “inactive”; for `CCn1c(=O)sc2cc(NS(=O)(=O)c3ccc(F)c(C)c3)ccc21` it is “inactive”.
Consider `O=C(CSc1nc2c([nH]c3ccccc32)c(=O)n1-c1ccc(F)cc1)NC1CCCCC1`, for which the Potency entry is “inactive”.
For `Cc1cccc(C(=O)Nc2c3c(nn2-c2ccc(Cl)cc2)CS(=O)(=O)C3)c1`, the Potency result was “inactive”.
The same measure for `COc1ccc(C)cc1NC(=O)C(Cc1ccccc1)NS(=O)(=O)c1ccc(Br)s1` (stereo not given): “inactive”.
As for `Cc1ccc(-c2cc(C(=O)N3CCN(c4ccccc4)CC3)c3ccccc3n2)cc1C`, the Potency entry was “inactive”.
As to `COc1ccc(S(=O)(=O)N(CCc2ccccc2)CC(=O)Nc2cccc(OC)c2)cc1`, the Potency result was “inactive”.
The same measure for `COc1cc(Cl)c(C)cc1NC(=O)C1CCN(c2nc3ccccc3n3cccc23)CC1`: “inactive”.
Turning to `CCN1C(=O)c2ccccc2Sc2ccc(NC(=O)Cc3ccc(OC)cc3)cc21`, the Potency result is “inactive”.
As for `Cc1nnc(C(=O)NC(C)(C)c2nc(C(=O)NCc3ccc(F)cc3)c(O)c(=O)n2C)o1`, the Potency entry is “inactive”.
The same measure for `CCCCCn1c(=N)n(CC(O)COc2cccc(C)c2)c2ccccc21` (stereo not given): 4140 nM (active).
The entry for `CCOC(=O)c1c(NC(=O)c2cc(CC)on2)sc(C(C)=O)c1C` is “inactive”; for `COc1ccc(-c2nc(C)c(CCNC(=O)c3ccccc3Br)s2)cc1OC` it is “inactive”.
As to `COc1cc(CNc2ccc3c(c2)ncn3C(C)C)cc(OC)c1OC`, the Potency entry was “inactive”.
The figure for `C=CCc1c(C)nc2nc(SCC(=O)Nc3ccc(C)c(C)c3)nn2c1C` is 1170 nM (active); for `COc1ccc(CCNC(=O)C(C)n2nc(C)c3sc4ccccc4c3c2=O)c(OC)c1` (stereo not given) it is “inactive”.
For `Cc1ccc(C)c(NC(=O)c2nc(S(=O)(=O)Cc3ccc(F)cc3)ncc2Cl)c1`, the Potency is 2330 nM (active).
The figure for `CCCCS(=O)(=O)c1oc(-c2ccc(F)cc2)nc1S(=O)(=O)c1ccccc1` is 656 nM (active); for `O=C(CC(NCc1cccnc1)C(=O)O)Nc1ccc(O)cc1` (stereo not given) it is “inactive”.
